Source: PubChem BioAssay (NCI)
Compounds without any hit were thinned out: in the full panel of roughly 83,000, 20% have a hit.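 Single-concentration screen, 48 h exposure, 96-well plates. Endpoint: percent growth. Below 10 = active.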 The source made the active and inactive calls.

How the values were obtained:
Test in all cases: NCI-60 one-dose screen, 48 h (100 = growth as untreated, 0 = no growth, -100 = all killed)
Settings in all cases: 10 µM unless noted
HCT-15 colon = system: HCT-15 colon
HT29 colon = system: HT29 colon
SNB-75 CNS = system: SNB-75 CNS
SNB-19 CNS = system: SNB-19 CNS
U251 CNS = system: U251 CNS
PC-3 prostate = system: PC-3 prostate
SK-MEL-5 melanoma = system: SK-MEL-5 melanoma
UACC-62 melanoma = system: UACC-62 melanoma
LOX IMVI melanoma = system: LOX IMVI melanoma
SK-MEL-28 melanoma = system: SK-MEL-28 melanoma
SK-MEL-2 melanoma = system: SK-MEL-2 melanoma
EKVX NSCLC = system: EKVX NSCLC
SN12C renal = system: SN12C renal
UO-31 renal = system: UO-31 renal
TK-10 renal = system: TK-10 renal
ACHN renal = system: ACHN renal
CAKI-1 renal = system: CAKI-1 renal
A498 renal = system: A498 renal
CCRF-CEM leukemia = system: CCRF-CEM leukemia
MOLT-4 leukemia = system: MOLT-4 leukemia

Measured: growth

CCCC(CCC)(C(N)=O)C(=O)O
inactive: HCT-15 colon 105% | HT29 colon 101% | SNB-75 CNS 104% | SNB-19 CNS 112% | U251 CNS 106% | PC-3 prostate 121% | SK-MEL-5 melanoma 110% | UACC-62 melanoma 106% | LOX IMVI melanoma 93.5% | SK-MEL-28 melanoma 113% | SK-MEL-2 melanoma 120% | EKVX NSCLC 105% | SN12C renal 102% | UO-31 renal 92.2% | TK-10 renal 115% | ACHN renal 103% | CAKI-1 renal 95.3% | A498 renal 104% | CCRF-CEM leukemia 103% | MOLT-4 leukemia 113%

COc1ccccc1/C=N\Nc1ccc([N+](=O)[O-])cn1
inactive: HCT-15 colon 102% | HT29 colon 107% | SNB-75 CNS 110% | SNB-19 CNS 103% | U251 CNS 101% | PC-3 prostate 98.8% | SK-MEL-5 melanoma 102% | UACC-62 melanoma 100% | LOX IMVI melanoma 98.5% | SK-MEL-28 melanoma 120% | SK-MEL-2 melanoma 102% | EKVX NSCLC 92.8% | SN12C renal 109% | UO-31 renal 90.8% | TK-10 renal 111% | ACHN renal 109% | CAKI-1 renal 90.4% | A498 renal 106% | CCRF-CEM leukemia 106% | MOLT-4 leukemia 103%

COc1cccc(/C(C)=N/NC(=O)CSc2nc3ccccc3c(=O)n2CCc2ccc(S(N)(=O)=O)cc2)c1
inactive: HCT-15 colon 69.7% | SNB-75 CNS 42.1% | SNB-19 CNS 24.7% | UACC-62 melanoma 25.1% | LOX IMVI melanoma 26% | SK-MEL-28 melanoma 67.5% | SK-MEL-2 melanoma 30% | EKVX NSCLC 96.9% | SN12C renal 39.6% | UO-31 renal 98.9% | TK-10 renal 32.3% | ACHN renal 85% | CAKI-1 renal 70.5% | A498 renal 72.1% | CCRF-CEM leukemia 22.3% | MOLT-4 leukemia 14.4%
active: HT29 colon 2.6% | U251 CNS -55.4% | PC-3 prostate 7.25% | SK-MEL-5 melanoma 1.45%

CC(SC(C)C(=O)N/N=C/c1cccc(Cl)c1)C(=O)N/N=C\c1cccc(Cl)c1 (stereo not given)
inactive: HCT-15 colon 86.5% | HT29 colon 79% | SNB-75 CNS 83.7% | SNB-19 CNS 89.5% | U251 CNS 48.2% | PC-3 prostate 53.5% | SK-MEL-5 melanoma 98.2% | UACC-62 melanoma 92.1% | SK-MEL-28 melanoma 117% | SK-MEL-2 melanoma 95.8% | EKVX NSCLC 94.9% | SN12C renal 63.9% | UO-31 renal 90.2% | TK-10 renal 105% | ACHN renal 44% | CAKI-1 renal 91.6% | A498 renal 102% | CCRF-CEM leukemia 48.6% | MOLT-4 leukemia 68.3%
active: LOX IMVI melanoma 7.06%

COc1ccc(-n2c(COc3ccc(F)cc3)n[nH]c2=S)cc1
inactive: HCT-15 colon 114% | HT29 colon 103% | SNB-75 CNS 97.7% | SNB-19 CNS 106% | U251 CNS 97.4% | PC-3 prostate 154% | SK-MEL-5 melanoma 105% | UACC-62 melanoma 98.6% | LOX IMVI melanoma 104% | SK-MEL-28 melanoma 127% | SK-MEL-2 melanoma 33.1% | EKVX NSCLC 107% | SN12C renal 84.4% | UO-31 renal 107% | TK-10 renal 101% | ACHN renal 99.7% | CAKI-1 renal 104% | A498 renal 108% | CCRF-CEM leukemia 143% | MOLT-4 leukemia 114%

Cc1c2c(cc3c1[nH]c1ccccc13)C=NCC2
inactive: HCT-15 colon 95.1% | HT29 colon 61.2% | SNB-75 CNS 84% | SNB-19 CNS 93.4% | U251 CNS 92.5% | PC-3 prostate 91% | SK-MEL-5 melanoma 88.1% | UACC-62 melanoma 107% | LOX IMVI melanoma 87.4% | SK-MEL-28 melanoma 118% | SK-MEL-2 melanoma 109% | EKVX NSCLC 80% | SN12C renal 90.8% | UO-31 renal 80% | TK-10 renal 113% | ACHN renal 96.9% | CAKI-1 renal 92.9% | A498 renal 71.7% | CCRF-CEM leukemia 75.9% | MOLT-4 leukemia 83.3%

NC(=O)c1ccc[n+](Cc2ccccc2)c1
inactive: HCT-15 colon 96.7% | HT29 colon 101% | SNB-75 CNS 95.1% | SNB-19 CNS 106% | U251 CNS 92.8% | PC-3 prostate 94.6% | SK-MEL-5 melanoma 97.6% | UACC-62 melanoma 99.7% | LOX IMVI melanoma 95.6% | SK-MEL-28 melanoma 103% | SK-MEL-2 melanoma 110% | EKVX NSCLC 94% | SN12C renal 101% | UO-31 renal 93.8% | TK-10 renal 108% | ACHN renal 103% | CAKI-1 renal 97.9% | A498 renal 74.5% | CCRF-CEM leukemia 93.9% | MOLT-4 leukemia 49%

CC(=O)N1N=C(C2C(=O)N(C)C(=O)N(C)C2=O)CC1c1ccccc1C(=O)O (stereo not given)
inactive: HCT-15 colon 110% | HT29 colon 98.9% | SNB-75 CNS 95% | SNB-19 CNS 106% | U251 CNS 104% | PC-3 prostate 95.4% | SK-MEL-5 melanoma 107% | UACC-62 melanoma 100% | LOX IMVI melanoma 99.1% | SK-MEL-28 melanoma 112% | SK-MEL-2 melanoma 102% | EKVX NSCLC 105% | SN12C renal 101% | UO-31 renal 87.4% | TK-10 renal 97.6% | ACHN renal 98.9% | CAKI-1 renal 94.8% | A498 renal 91.7% | CCRF-CEM leukemia 94.6% | MOLT-4 leukemia 97.1%
